# Laboratory results taken from PubChem BioAssay.
# Activity calls are given as the source filed them. Unless noted, the rule behind the calls is not given here.
# What was measured:
# [1] = test system: XIP peptide (Xip251-270) binding; experiment: XIP fragment 251-270 binding compounds – biochemical, small-molecule microarray, fluorescence 635/667 nm, 0.1 µg/mL protein, primary screen (AID 1182); settings: fluorescent protein binding, 635 nm, higher = more signal, called active from +8 up or from −8 down
# XIP peptide (Xip251-270) = experiment: compounds binding XIP fragment 251-270 – biochemical, small-molecule microarray, fluorescence 635/667 nm, 0.5 µg/mL protein, primary screen (AID 1183); settings: fluorescence 635 nm, higher = more signal
# [2] = blood-stage malaria parasite viability loss – strain 3D7, DAPI fluorescence, 100 nL, primary screen (AID 1184);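 note: parasites grown inside human red blood cells in medium with human serum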; settings: P. falciparum 3D7 growth, 3 d, higher = more signal
# [3] = target: Homeobox protein Hox-A13 (Mus musculus) (UniProt Q62424); experiment: disruptors of Hoxa13 oligonucleotide interaction – biochemical, fluorescence polarization, labeled oligonucleotide, primary screen (AID 1185); settings: Hoxa13:DNA binding, 15 min, higher = more signal, called active from +8 up or from −8 down
# Chain of Homeobox protein Hox-A13 (Mus musculus) (Q62424 whole entry, looked up): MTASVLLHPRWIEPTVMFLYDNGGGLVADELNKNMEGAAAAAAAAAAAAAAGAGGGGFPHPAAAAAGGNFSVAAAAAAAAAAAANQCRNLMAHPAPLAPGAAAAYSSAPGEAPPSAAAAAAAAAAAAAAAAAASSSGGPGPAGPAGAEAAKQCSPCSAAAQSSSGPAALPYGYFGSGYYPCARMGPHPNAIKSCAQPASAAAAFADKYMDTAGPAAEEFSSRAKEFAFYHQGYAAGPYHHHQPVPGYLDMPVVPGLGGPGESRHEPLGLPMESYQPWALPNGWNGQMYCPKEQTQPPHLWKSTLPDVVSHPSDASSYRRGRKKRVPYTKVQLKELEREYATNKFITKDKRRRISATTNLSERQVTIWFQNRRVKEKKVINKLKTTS
# [4] = blockers of DNA damage checkpoint Chk1 activation – imaging, HeLa, hydroxyurea, phospho-Chk1 antibody, percent positive cells, primary screen (AID 1186); settings: hydroxyurea-induced phospho-Chk1 immunofluorescence imaging, higher = more signal
# [5] = blockers of DNA damage checkpoint Chk1 activation – imaging, HeLa, hydroxyurea, phospho-Chk1 nuclear intensity, primary screen (AID 1187); settings: hydroxyurea-induced phospho-Chk1 immunofluorescence imaging, higher = more signal
Structure (SMILES),composite z-score [1],composite z-score (XIP peptide (Xip251-270)),z-score [2],z-score [3],z-score [4],z-score [5]
C=CCC(OC(C)=O)[C@@H]1[C@@H](N(Cc2cccc3ccccc23)C(=O)Cc2ccc(OC)cc2)c2cc(OCCCO)ccc2N1C(=O)Cc1ccc2ccccc2c1 (some centres undefined),-0.559 (inactive),0.296,-1.91,-2.41 (inactive),0.42 (inactive),0.512 (inactive)
C=CCOC(=O)[C@@H]1[C@H]2C(=O)O[C@H](c3ccccc3)[C@H](c3ccccc3)N2[C@H](c2ccc(OCCOC(=O)[C@H]3C[C@H]4C(=O)N[C@@H](CCCCN(C)C)C(=O)N4[C@H]3c3ccc(O)cc3)cc2)[C@@]12C(=O)Nc1ccc(I)cc12,0.94 (inactive),0.849,-1.92,5.3 (inactive),0.289 (inactive),0.419 (inactive)
COC(=O)[C@]1(Cc2ccccc2)N=C(c2ccc(OCCCO)cc2)O[C@@H]1c1ccccc1CN=[N+]=[N-],0.506 (inactive),0.753,-2.47,-1.89 (inactive),-0.623 (inactive),-0.631 (inactive)
CC1CC/C=C\[C@H]2OC34C=CCN(c5ccc(Cl)cc5)C(=O)[C@H]3N(CCCCCCO)C(=O)[C@]4(C)C2C(=O)O1 (some centres undefined),0.675 (inactive),0.265,0.955,-5.35 (inactive),-0.517 (inactive),-0.187 (inactive)
C=C(C)[C@@H]1CC=C(C(O)C2C=CC3C(=O)N(c4ccccc4)C(=O)C3N2Nc2ccc([N+](=O)[O-])cc2)CC1 (some centres undefined),0.26 (inactive),-0.0122,-1.26,-1.49 (inactive),0.248 (inactive),0.0235 (inactive)
CC(C)(C)N1CC=CC23O[C@@H]4C=CCCOC(=O)C4[C@H]2C(=O)N(CCCCCCO)[C@@H]3C1=O (some centres undefined),1.14 (inactive),0.202,-0.143,-3.77 (inactive),-0.327 (inactive),0.222 (inactive)
O=C1O[C@@H](c2ccccc2)[C@@H](c2ccccc2)N2[C@@H](c3ccc(OCCO)cc3)[C@]3(C(=O)Nc4ccc(C#CCCO)cc43)[C@@H](C(=O)O)[C@H]12,0.901 (inactive),0.443,0.612,-5.86 (inactive),-0.368 (inactive),-0.451 (inactive)
COC(=O)[C@@]1(Cc2ccc(OC)cc2)[C@H]2c3cc(C(=O)N(C)C)[nH]c3C[C@H]2CN1C(=O)c1ccccc1,0.0849 (inactive),-0.197,-0.0305,-2.93 (inactive),-0.041 (inactive),-0.309 (inactive)
C=CCNC(=O)[C@@H]1[C@H]2C(=O)O[C@H](c3ccccc3)[C@H](c3ccccc3)N2[C@H](c2ccc(OCCO)cc2)[C@@]12C(=O)Nc1ccc(C#CC3(O)CCCCCC3)cc12,1.02 (inactive),0.774,-1.73,-1.92 (inactive),-0.0427 (inactive),-0.271 (inactive)
COC(=O)[C@@]1(Cc2ccccc2)[C@H]2c3cc(C(=O)N(C)C)n(CCSC(=N)N)c3C[C@H]2CN1C(=O)c1ccccc1,-0.667 (inactive),0.903,-0.118,-3.8 (inactive),0.835 (inactive),0.849 (inactive)
CN1C(=O)[C@@H]2[C@@H](CC(COc3ccccc3)=C3[C@@H](CCc4ccccc4)OB(O)C[C@@H]32)C1=O,0.106 (inactive),0.774,1.52,-6.67 (inactive),0.556 (inactive),0.768 (inactive)
COc1cc(OC)c(C(O)C2C=CC3C(=O)N(c4ccccc4)C(=O)C3N2Nc2ccc(C(C)C)cc2)cc1Br (centres undefined),0.242 (inactive),0.785,-0.0986,-1.37 (inactive),-0.78 (inactive),-0.639 (inactive)
COC(=O)[C@@]1(Cc2ccc(F)cc2)[C@H]2c3cc(C(=O)N4CCCC4)n(CCc4ccccn4)c3C[C@H]2CN1C(=O)c1ccccc1,0.405 (inactive),-0.189,-1.31,-4.83 (inactive),0.227 (inactive),0.247 (inactive)
CCOC(=O)C[C@H]1[C@H](OC(=O)c2ccccc2-c2ccccc2)[C@@H](NC(=O)c2ccc3ccccc3c2)c2cc(OCCCO)ccc2N1C(=O)Cc1ccc(OC)cc1,0.882 (inactive),-0.47,0.0063,-2.79 (inactive),-0.242 (inactive),-0.189 (inactive)
OCCCC1=CC(c2ccc(CN3CCCC3)cc2)N(Cc2cccc(OC(F)(F)F)c2)CC1 (centres undefined),-0.113 (inactive),-0.504,-2.86,-3.15 (inactive),0.86 (inactive),1.51 (inactive)
CO[C@H]1O[C@H](CO)[C@@H](OC(=O)Nc2ccccc2)[C@H](OC(=O)Nc2ccccc2)[C@H]1OC(=O)Nc1ccccc1,0.142 (inactive),0.69,-2.51,-6.21 (inactive),-0.0874 (inactive),0.511 (inactive)
CCOC(=O)C[C@H]1[C@H](OC(=O)Cc2ccc3c(c2)OCO3)[C@@H](NC(=O)c2ccc3ccccc3n2)c2cc(OCCCO)ccc2N1C(=O)Cc1ccc(OC)cc1,0.322 (inactive),0.401,-2.57,-1.86 (inactive),-0.192 (inactive),0.225 (inactive)

Structure (SMILES),composite z-score [1],composite z-score (XIP peptide (Xip251-270)),z-score [2],z-score [3],z-score [4],z-score [5]
COc1ccccc1CN1C(=O)c2ccccc2[C@](Cc2ccccc2I)(C(=O)NCC(C)C)[C@@H]1c1ccc(CO)cc1,0.935 (inactive),0.932,-0.409,-3.82 (inactive),-0.287 (inactive),-0.208 (inactive)
C=C1C(=O)C=C2CN(C(=O)c3ccccc3)[C@@](Cc3ccc(OC)cc3)(C(=O)OC)[C@@H]12,0.187 (inactive),0.691,-1.17,-3.61 (inactive),0.395 (inactive),0.354 (inactive)
O=C1C2C=CC(C(O)C3CCCCC3)N(n3cnnc3)C2C(=O)N1Cc1ccccc1 (centres undefined),0.534 (inactive),-0.0061,-0.902,-1.8 (inactive),0.359 (inactive),-0.394 (inactive)
O=C1C2C=CC(C(O)c3ccc([N+](=O)[O-])cc3)N(Nc3ccccc3F)C2C(=O)N1c1ccccc1 (centres undefined),0.946 (inactive),0.679,-0.111,-3.41 (inactive),0.8 (inactive),-0.314 (inactive)
C=C(COC)C(=O)CC[C@@H](OC(=O)c1ccccc1-c1ccccc1C(=O)O)c1ccc(OCCO)cc1,0.264 (inactive),0.666,-0.61,-5.88 (inactive),-0.0419 (inactive),0.0533 (inactive)
O=C1C[C@@](C(=O)NC2CC2)(c2ccc([N+](=O)[O-])cc2)[C@@H](c2ccc(CO)cc2)N1C1CCCCC1,1.19 (inactive),0.662,-1.39,-3.19 (inactive),-0.544 (inactive),-0.979 (inactive)
COC(=O)[C@@]1(Cc2ccc(OC)cc2)[C@H]2c3cc(C(=O)N4CCCC4)n(CCn4cc([N+](=O)[O-])nc4C)c3C[C@H]2CN1C(=O)c1ccccc1,1.13 (inactive),0.359,-1.73,-2.67 (inactive),1.65 (inactive),1.22 (inactive)
COc1ccc([Si](C)(C)[C@H]2[C@H](CCO)O[C@@]3(C(=O)N(Cc4ccc(NC(=O)[C@H](C)O)cc4)c4ccccc43)[C@@H]2C)cc1,3.4 (inactive),0.596,-2.7,-4.86 (inactive),-0.704 (inactive),-0.43 (inactive)
[N-]=[N+]=Nc1ccccc1[C@@H]1OC(c2ccc(OCCCO)cc2)=N[C@]1(Cc1ccccc1)C(=O)NCCN1CCOCC1,0.764 (inactive),0.441,-2.65,-3.81 (inactive),-0.437 (inactive),-0.456 (inactive)
NC(=O)NCC#Cc1ccc2c(c1)[C@]1(C(=O)N2)[C@H](c2ccc(OCCO)cc2)N2[C@H](c3ccccc3)[C@H](c3ccccc3)OC(=O)[C@H]2[C@@H]1C(=O)O,0.348 (inactive),-0.0846,-1.17,-5.33 (inactive),0.31 (inactive),0.2 (inactive)
CCCC#C[Si](O[C@H](CC)c1cn(Cc2ccccc2)nn1)(C(C)C)C(C)C,-0.249 (inactive),0.598,0.0331,-0.88 (inactive),-0.074 (inactive),0.0744 (inactive)
C=CC1c2cc(O)c(OC)cc2CCN1C (centres undefined),0.767 (inactive),0.543,0.166,-3.83 (inactive),0.298 (inactive),0.468 (inactive)
CCOc1cc(C(O)C2C=CC3C(=O)N(c4ccccc4)C(=O)C3N2Nc2ccccc2F)ccc1O (centres undefined),1.11 (inactive),-0.213,-0.0969,-3.71 (inactive),-0.379 (inactive),-0.304 (inactive)
COc1ccc([Si](C)(C)[C@H]2[C@H](CC(=O)N3Cc4ccccc4C[C@H]3CO)O[C@@]3(C(=O)N(C)c4c(Br)cc(C)cc43)[C@@H]2C)cc1,0.0621 (inactive),0.445,-2.61,-4.14 (inactive),0.18 (inactive),-0.569 (inactive)
C=CC[C@@]12N=C(c3ccc(OCCCO)cc3)O[C@@H]1c1ccccc1N(CCC)C2=O,2.48 (inactive),0.759,-2.25,-4.8 (inactive),0.291 (inactive),0.58 (inactive)
[N-]=[N+]=Nc1ccccc1[C@H]1OC(c2ccc(OCCCO)cc2)=N[C@@]1(Cc1ccccc1)C(=O)NCC(O)CO (some centres undefined),0.448 (inactive),0.536,-1.84,-4.34 (inactive),0.0068 (inactive),0.251 (inactive)
CCCN1C(=O)[C@@]2(c3ccc([N+](=O)[O-])cc3)CC(=O)N(CC34CC5CC(CC(C5)C3)C4)[C@@H]2c2ccc(CO)cc21,-0.349 (inactive),0.483,0.877,-1.71 (inactive),0.177 (inactive),-0.16 (inactive)
